Test results: PubChem BioAssay (NCATS)
Inconclusive results are not listed. Calls of active or inactive are those of the source. The call rests on the fitted dose curve; in most records, active means well fitted curve in the direction sought with a large enough effect; inconclusive means small, poorly fitted or top-dose-only effect, or another doubt; inactive means no such curve, though single readings can be large; an effect the other way counts as inactive or inconclusive.

Legend:
[1] = Cellular Toxicity (caspase-3) Jurkat (AID 655);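 further: cells exposed to compound for 16 h at 37 °C before reading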
Summary of the method: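 qHTS in human Jurkat T-cell leukemia line: 16 hr compound treatment at 37 °C, caspase-3/7 activity measured by Caspase-Glo luminescence. AC50 derived from Hill equation.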

[2] = Cellular Toxicity (caspase-3) HUV-EC-C (AID 656)
Summary of the method: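 Concentration-dependent caspase 3/7 induction was assessed in HUV-EC-C cells exposed for 16 hours. Data scaled between DMSO and tamoxifen (100 uM) controls.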

[3] = Cellular Toxicity (caspase-3) SHSY5Y (AID 657)
Summary of the method: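 Readout: caspase-cleaved peptide-aminoluciferin substrate driving luciferase light in SH-SY5Y neuroblastoma cells after 16 h treatment. Response normalized to DMSO and 10 uM staurosporine controls.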

[4] = Cellular Toxicity (caspase-3) BJ (AID 658); settings: Potency: caspase-3 activation;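 further: 0% = DMSO basal and 100% = 10 µM staurosporine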
Summary of the method: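 BJ human foreskin fibroblasts, 1000 cells/well, treated 16 hours at 37 °C in complete medium; caspase 3/7 activity by Caspase-Glo luminescence after 1 hr at room temperature. Normalized to DMSO and 10 uM staurosporine; AC50 from Hill fits.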

[5] = Cellular Toxicity (caspase-3) MRC-5 (AID 659);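 further: 0% = DMSO basal and 100% = 10 µM staurosporine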
Summary of the method: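 MRC-5 human normal lung fibroblasts, 1500 cells/well, treated 16 h at 37 °C in complete medium. Caspase 3/7 measured by Caspase-Glo luminescence after 1 h at room temperature. Normalized to DMSO and 10 uM staurosporine; AC50 from Hill fit.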

[6] = Cellular Toxicity (caspase-3) Mesangial (AID 660);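 further: combined caspase 3 and 7 activity read by Caspase-Glo luminescence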
Summary of the method: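 Concentration-response qHTS: compound-induced rise in caspase 3/7 luminescence in human mesangial cells after 16 h, normalized to DMSO and 100 uM tamoxifen controls.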

[7] = Cellular Toxicity (caspase-3) SK-N-SH (AID 661); settings: SK-N-SH caspase-3 activation, qHTS; caspase-3 activation: at 91.7 µM (top of the series), DMSO as zero, staurosporine as full;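 further: 0% = DMSO basal and 100% = 10 µM staurosporine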
Summary of the method: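 Caspase 3/7 activation is measured as a luminescence increase from aminoluciferin released by substrate cleavage in SK-N-SH cells after 16 hr compound treatment; values are AC50 from concentration-response curves.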

[8] = Cellular Toxicity (caspase-3) H-4-II-E (AID 663);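 further: cells exposed to compound for 16 hr before readout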
Summary of the method: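 Rat hepatoma H-4-II-E cells (1500/well) plated 5 hr, then exposed to compound titrations for 16 hr at 37 °C. Caspase-Glo 3/7 luminescence read after 20 min at RT; data normalized to DMSO and 100 uM tamoxifen, AC50 from Hill fits.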

[9] = Cellular Toxicity (caspase-3) Hek293 (AID 664); settings: HEK293 caspase-3 activation, DMSO = 0%, 100 µM tamoxifen = 100%; at 92.2 µM (top of the series);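 further: cells exposed to compound for 16 h at 37 °C before readout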
Summary of the method: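 Activation of caspase-3/7 is measured as increased luminescence from cleaved peptide-aminoluciferin substrate in HEK293 cells treated 16 hours at 37 °C. AC50 values come from Hill-equation fits of concentration-response data.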

[10] = Cellular Toxicity (caspase-3) N2a (AID 665);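 further: compound exposure lasted 16 h at 37 °C before readout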
Summary of the method: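 Plated mouse neuroblastoma N2a cells received titrated compounds for 16 h in complete medium. Caspase activity was then detected with a peptide-aminoluciferin luminescent reagent.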

[11] = Cellular Toxicity (caspase-3) NIH 3T3 (AID 666);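 further: caspase signal read after 16 h compound exposure; 0% = DMSO basal and 100% = 100 µM tamoxifen stimulation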
Summary of the method: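 Concentration-response qHTS in NIH 3T3 mouse fibroblasts scores caspase-3/7 activation as rising luminescence after 16 hr compound exposure. Signals are scaled between DMSO-only and 100 uM tamoxifen.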

[12] = target: Cytochrome P450 3A4 (Homo sapiens) (UniProt P08684); assay: qHTS Assay for Inhibitors and Substrates of Cytochrome P450 3A4 (AID 884); further: on the % scale 0 is the no-effect control and ±100 the full control effect; nearly all actives have a fitted effect of over 50% in size
Summary of the method: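 20 nM human CYP3A4 with 25 uM Luciferin-PPXE (at KM) in 200 mM KPO4, preincubated 10 min with compound; NADPH regeneration started a 60 min RT reaction. Luciferin detected by luminescence, normalized to 57 uM ketoconazole as full inhibition.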

[13] = Confirmation and Secondary Assay for Modulators of Hemoglobin Beta Chain Splicing at IVS2 654 locus (AID 910);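 further: HeLa cells stably carrying EGFP split by mutant beta-globin IVS2-654 intron; % of control where 0% means no effect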
Summary of the method: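 HeLa cells stably expressing EGFP interrupted by β-globin IVS2-654 intron, seeded overnight in Opti-MEM/2% FCS, then treated 2 days at 37 °C. Restored splicing read as total peak GFP intensity per well by laser scanning cytometry (488 nm excitation, 500–520 nm emission); 500 nM antisense PNA as control.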

[14] = Cell Viability - LYMP2-001 (AID 921);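 further: cells exposed to compound for 24 h at 37 °C; 0% = DMSO only and full inhibition = tetraoctylammonium bromide control wells; nearly all actives have a fitted effect of over 70% in size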
Summary of the method: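 A lymphoblastoid cell line of human origin was treated with library compounds across a concentration series for 24 hours, and viable cell number was estimated from ATP-driven luciferase light output. Hill modeling gave AC50.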

[15] = target: Cytochrome P450 3A4 (Homo sapiens) (UniProt P08684); assay: qHTS Assay for Activators of Cytochrome P450 3A4 (AID 885); further: nearly all actives have a fitted effect of over 65% in size
Summary of the method: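 20nM CYP3A4 + 25uM Luciferin-PPXE (=KM), 200mM KPO4; cpd 10 min RT; NADPH regen, 60 min RT; stop w/ detection buffer, 20 min; luminescence. Normalized to 57 uM ketoconazole.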

Sequence of Cytochrome P450 3A4 (Homo sapiens) (P08684 whole entry, looked up): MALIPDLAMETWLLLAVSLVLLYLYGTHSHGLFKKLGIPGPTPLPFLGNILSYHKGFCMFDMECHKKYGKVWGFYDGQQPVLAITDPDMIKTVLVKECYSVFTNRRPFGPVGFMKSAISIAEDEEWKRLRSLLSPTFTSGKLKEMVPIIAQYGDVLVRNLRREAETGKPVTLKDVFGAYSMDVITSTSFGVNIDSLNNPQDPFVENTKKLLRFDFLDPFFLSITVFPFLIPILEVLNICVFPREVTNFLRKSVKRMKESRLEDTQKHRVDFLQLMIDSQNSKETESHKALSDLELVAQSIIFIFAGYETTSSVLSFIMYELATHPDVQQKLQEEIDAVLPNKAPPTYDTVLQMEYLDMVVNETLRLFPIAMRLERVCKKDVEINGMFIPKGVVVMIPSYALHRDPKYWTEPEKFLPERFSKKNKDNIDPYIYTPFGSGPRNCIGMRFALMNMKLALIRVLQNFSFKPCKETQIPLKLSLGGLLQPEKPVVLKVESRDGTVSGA

NC(N)=O
inactive: Potency [1] | outcome [2] | Potency [3] | Potency [4] | outcome [5] | outcome [6] | Potency [7] | outcome [8] | caspase-3 activation [9] 1.05% | outcome [10] | outcome [11] | Potency [12] | Potency [13] | Potency [14]

OC[C@H]1O[C@@H]2O[C@H]3[C@H](O)[C@@H](O)[C@@H](O[C@H]4[C@H](O)[C@@H](O)[C@@H](O[C@H]5[C@H](O)[C@@H](O)[C@@H](O[C@H]6[C@H](O)[C@@H](O)[C@@H](O[C@H]7[C@H](O)[C@@H](O)[C@@H](O[C@H]1[C@H](O)[C@H]2O)O[C@@H]7CO)O[C@@H]6CO)O[C@@H]5CO)O[C@@H]4CO)O[C@@H]3CO
inactive: Potency [1] | outcome [2] | Potency [3] | Potency [4] | outcome [5] | outcome [6] | Potency [7] | outcome [8] | caspase-3 activation [9] 0.542% | outcome [10] | outcome [11] | Potency [12] | Potency [14]

C[C@H](CCC(=O)O)[C@H]1CC[C@H]2[C@@H]3CC[C@@H]4C[C@H](O)CC[C@]4(C)[C@H]3C[C@H](O)[C@]12C
inactive: Potency [1] | outcome [2] | Potency [3] | Potency [4] | outcome [5] | outcome [6] | Potency [7] | outcome [8] | caspase-3 activation [9] -1.48% | outcome [10] | outcome [11] | Potency [14]

C/C=C/C=C/C(=O)O
inactive: Potency [1] | outcome [2] | Potency [3] | Potency [4] | outcome [5] | outcome [6] | Potency [7] | outcome [8] | caspase-3 activation [9] -0.294% | outcome [10] | outcome [11] | Potency [12] | Potency [14]

CCOC(C)OCC
inactive: Potency [1] | outcome [2] | Potency [3] | Potency [4] | outcome [5] | outcome [6] | Potency [7] | outcome [8] | caspase-3 activation [9] 0.677% | outcome [10] | outcome [11] | Potency [12] | Potency [14]

CC[C@H]1OC(=O)[C@H](C)[C@@H](O[C@H]2C[C@@](C)(OC)[C@@H](O)[C@H](C)O2)[C@H](C)[C@@H](O[C@@H]2O[C@H](C)C[C@H](N(C)C)[C@H]2O)[C@](C)(O)C[C@@H](C)CN(C)[C@H](C)[C@@H](O)[C@]1(C)O
inactive: Potency [1] | outcome [2] | Potency [3] | Potency [4] | outcome [5] | outcome [6] | outcome [8] | caspase-3 activation [9] 0.727% | outcome [10] | outcome [11] | Potency [14]

OCc1ccccc1
inactive: Potency [1] | outcome [2] | Potency [3] | Potency [4] | outcome [5] | outcome [6] | Potency [7] | outcome [8] | caspase-3 activation [9] -0.432% | outcome [10] | outcome [11] | Potency [12] | Potency [14]

NCCN
inactive: Potency [1] | outcome [2] | Potency [3] | Potency [4] | outcome [5] | outcome [6] | Potency [7] | outcome [8] | caspase-3 activation [9] 0.975% | outcome [10] | outcome [11] | Potency [12] | Potency [14]

COC(=O)c1ccccc1O
inactive: Potency [1] | outcome [2] | Potency [3] | Potency [4] | outcome [5] | outcome [6] | Potency [7] | outcome [8] | caspase-3 activation [9] 0.0886% | outcome [10] | outcome [11] | Potency [12] | Potency [14]

OB(O)O
inactive: Potency [1] | outcome [2] | Potency [3] | Potency [4] | outcome [5] | outcome [6] | Potency [7] | outcome [8] | caspase-3 activation [9] -1.81% | outcome [10] | outcome [11] | Potency [12] | Potency [14]

Oc1cccc(O)c1O
inactive: Potency [1] | outcome [2] | Potency [3] | Potency [4] | outcome [5] | outcome [6] | Potency [7] | outcome [8] | caspase-3 activation [9] 1.35% | outcome [10] | outcome [11] | Potency [12] | Potency [14]

CC1=CCC2CC1C2(C)C (stereo not given)
inactive: Potency [1] | outcome [2] | Potency [3] | Potency [4] | outcome [5] | outcome [6] | Potency [7] | caspase-3 activation [9] 0.916% | outcome [10] | outcome [11] | Potency [12] | Potency [14]

OCl
inactive: Potency [1] | outcome [2] | Potency [3] | Potency [4] | outcome [5] | outcome [6] | Potency [7] | outcome [8] | caspase-3 activation [9] 2.43% | outcome [10] | outcome [11] | Potency [12] | Potency [14]

[O-][N+](=Nc1ccccc1)c1ccccc1
inactive: Potency [1] | outcome [2] | Potency [3] | Potency [4] | outcome [5] | outcome [6] | Potency [7] | outcome [8] | caspase-3 activation [9] 0.871% | outcome [10] | outcome [11] | Potency [12] | Potency [14]

Oc1ccc(/C=C/c2cc(O)cc(O)c2)cc1
inactive: Potency [1] | outcome [2] | Potency [3] | Potency [4] | outcome [5] | outcome [6] | Potency [7] | caspase-3 activation [9] -7.92% | outcome [10] | outcome [11] | Potency [14]

CC(C)(C)CC(C)(C)c1ccc(OCCO)cc1
inactive: Potency [1] | outcome [2] | Potency [3] | Potency [4] | outcome [5] | outcome [6] | Potency [7] | outcome [8] | caspase-3 activation [9] 5.17% | outcome [10] | outcome [11] | Potency [15]

Cc1ccc(S(=O)(=O)O)cc1C
inactive: Potency [1] | outcome [2] | Potency [3] | Potency [4] | outcome [5] | outcome [6] | Potency [7] | outcome [8] | caspase-3 activation [9] 0.165% | outcome [10] | outcome [11] | Potency [12] | Potency [14]
